The source of these data is PubChem BioAssay (EPA / NIEHS).

A short description of experiment [1]: ATG_CRE_CIS: Attagene CIS-FACTORIAL HepG2 Assay for human cAMP Responsive Element (CRE) binding protein 3 (AID 2282926). The conditions noted are these: HepG2 CRE cis-reporter, Attagene multiplexed mRNA; actives raise or lower the signal. In short, it runs like this: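 HepG2 cells transiently transfected with cis-element-driven multiple reporter transcription units; CRE reporter mRNA measured 24 h after dosing by RT-PCR, 6-FAM labelling, HpaI digestion and capillary electrophoresis. Bidirectional fit versus DMSO baseline.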

The target in experiment [2] is CCAAT/enhancer-binding protein beta (Homo sapiens) (UniProt P17676). As to the kind of experiment: ATG_C_EBP_CIS: Attagene CIS-FACTORIAL HepG2 Assay for human CCAAT/Enhancer Binding Protein (C/EBP) beta (AID 2282927). The conditions noted are these: HepG2 Attagene cis-factorial transcription factor reporter; actives raise or lower the signal. In short, it runs like this: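 Transiently transfected HepG2 (MRTU library, endogenous TF-driven promoters); 24 h dosing; total RNA → oligo(dT) RT → PCR → 6-FAM primer extension → HpaI digest → CE; fit bidirectionally vs DMSO.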

The nature of experiment [3]: ATG_CMV_CIS: Attagene CIS-FACTORIAL HepG2 Assay for human CMV (Internal Marker) (AID 2282928).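 Also: endpoint acts as a background internal control marker rather than a target.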 The conditions noted are these: HepG2 CMV promoter reporter, transcription factor profiling; actives raise or lower the signal. The method, boiled down: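 After transient transfection of HepG2 with reporter transcription units driven by cis-regulatory promoters, cells receive test chemical for 24 h. Labeled reporter amplicons, digested with HpaI, are sized and quantified by capillary electrophoresis against DMSO.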

Experiment [4] in a line: ATG_DR4_LXR_CIS: Attagene CIS-FACTORIAL HepG2 Assay for human Liver X Receptor (LXR), DR4 submotif (AID 2282929). The conditions noted are these: HepG2 Attagene DR4 cis-reporter, mRNA transcription; actives raise or lower the signal. The method, boiled down:
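Measures endogenous transcription factor activity via a DR4-driven reporter transcript in human HepG2 cells. Compounds incubated 24 h; mRNA quantified by RT-PCR and capillary electrophoresis, analysed as gain or loss of signal versus DMSO.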

A short description of experiment [5]: ATG_AP_1_CIS: Attagene CIS-FACTORIAL HepG2 Assay for human Activator Protein 1 (AP-1) (AID 2282931). The conditions noted are these: HepG2 Attagene cis-factorial AP-1 reporter mRNA; actives raise or lower the signal. In short, it runs like this:
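Bidirectional concentration-response fitting against DMSO controls. Underlying signal: reporter mRNA from cis-promoter constructs in transiently transfected HepG2, measured after 24 h by RT-PCR and capillary electrophoresis.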

Experiment [6] is described as follows: ATG_AP_2_CIS: Attagene CIS-FACTORIAL HepG2 Assay for human Activator Protein 2 (AP-2) (AID 2282932). The conditions noted are these: HepG2 AP-2 cis-reporter, Attagene transcription factor profiling; actives raise or lower the signal. The method, boiled down: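 Multiplexed mRNA reporter assay in HepG2: cis-regulated units report endogenous factor activity after 24 h treatment. Fluorescence from capillary electrophoresis of RT-PCR products gives the signal, with DMSO as baseline.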

Experiment [7] can be described thus: ATG_BRE_CIS: Attagene CIS-FACTORIAL HepG2 Assay for human Bone Morphogenetic Protein (BMP) Response Element (BRE) (AID 2282933). The conditions noted are these: HepG2 BMP response element reporter, Attagene transcription factor profiling; actives raise or lower the signal. In short, it runs like this: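 After a 24 h chemical treatment, transiently transfected HepG2 cells were lysed for RNA; reporter transcripts were quantified by fluorescent RT-PCR and capillary electrophoresis, normalised to DMSO.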

Experiment [8] has as its target Transcription factor E2F1 (Homo sapiens) (UniProt Q01094). Briefly: ATG_E2F_CIS: Attagene CIS-FACTORIAL HepG2 Assay for human E2F Transcription Factor 1 (AID 2282935). The conditions noted are these: HepG2 Attagene cis-reporter, E2F reporter RNA transcripts; actives raise or lower the signal. The method, boiled down: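 Measures reporter transcript levels via RT-PCR with capillary electrophoresis detection in HepG2 cells harboring cis-regulated reporter units; 24 h post-dose; bidirectional curve fitting with DMSO as baseline.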

The nature of experiment [9]: ATG_E_Box_CIS: Attagene CIS-FACTORIAL HepG2 Assay for human Enhancer Box (E-box) (AID 2282936). The conditions noted are these: HepG2 E-box cis-reporter transcription, actives raise or lower the signal. The method, boiled down: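 First, HepG2 cells receive multiple cis-regulated reporter constructs by transient transfection. Next, chemicals are applied for 24 h. Finally, reporter mRNA is quantified via RT-PCR and capillary electrophoresis, with DMSO as baseline.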

Experiment [10] in a line: ATG_M_61_CIS: Attagene CIS-FACTORIAL HepG2 Assay for M61 Transcription Factor (Internal Marker) (AID 2282937). The conditions noted are these: HepG2 Attagene CIS-FACTORIAL M61 internal marker reporter; actives raise or lower the signal. The method, boiled down: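 Fluorescence from labelled cDNA fragments, separated by capillary electrophoresis, quantifies reporter induction. HepG2 cells bearing transiently transfected cis-promoter MRTUs were incubated with test chemical for 24 h; DMSO defined baseline for gain/loss fitting.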

Experiment [11] in a line: ATG_EGR_CIS: Attagene CIS-FACTORIAL HepG2 Assay for human Early Growth Response 1 (EGR1) (AID 2282938). The conditions noted are these: HepG2 Attagene CIS-FACTORIAL EGR reporter mRNA; actives raise or lower the signal. The method, boiled down: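 Cell-based multiplex transcription assay: HepG2 carrying transfected cis-element reporter units, 24 h chemical treatment. Fluorescence from capillary electrophoresis of RT-PCR products gives mRNA levels; fitting is bidirectional relative to DMSO.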

The nature of experiment [12]: ATG_M_19_CIS: Attagene CIS-FACTORIAL HepG2 Assay for M19 Transcription Factor (Internal Marker) (AID 2282939). The conditions noted are these: HepG2 Attagene CIS-FACTORIAL M19 internal marker reporter; actives raise or lower the signal. The method, boiled down:
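In this multiplexed cell assay, transiently transfected HepG2 reporter units report endogenous transcription-factor activity; after 24 hours of treatment, labelled reporter cDNA fragments are quantified by capillary electrophoresis and fitted bidirectionally against DMSO.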

Experiment [13] in a line: ATG_ERE_CIS: Attagene CIS-FACTORIAL HepG2 Assay for Estrogen Response Element (ERE) (AID 2282940). The conditions noted are these: HepG2 ERE cis-reporter, Attagene RNA transcript; actives raise or lower the signal. In short, it runs like this:
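Measuring endogenous transcription factor output, the assay doses transfected HepG2 cells for 24 hours and quantifies reporter transcripts by fluorescent RT-PCR and capillary electrophoresis, with DMSO as baseline.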

A short description of experiment [14]: ATG_Ets_CIS: Attagene CIS-FACTORIAL HepG2 Assay for human Erythroblast Transformation Specific (ETS) (AID 2282941). The conditions noted are these: HepG2 ETS cis-reporter transcription, actives raise or lower the signal. In short, it runs like this:
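Human HepG2 hepatoma cells were transiently transfected with promoter-driven reporter constructs and treated for 24 hours. Reporter transcripts were quantified by RT-PCR with fluorescent primer extension; bidirectional curve fitting used DMSO as reference.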

For experiment [15], the target named is Hepatocyte nuclear factor 3-beta (Homo sapiens) (UniProt Q9Y261). As to the kind of experiment: ATG_FoxA2_CIS: Attagene CIS-FACTORIAL HepG2 Assay for human Forkhead box A2 (FOXA2) (AID 2282942). The conditions noted are these: HepG2 cis-reporter transcription factor activity, 24 h; actives raise or lower the signal. In short, it runs like this: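 In transiently transfected human HepG2 cells, promoter-driven reporter mRNA levels after 24 h chemical exposure are determined via RT-PCR with capillary electrophoresis. DMSO serves as baseline for bidirectional fitting.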

A short description of experiment [16]: ATG_FoxO_CIS: Attagene CIS-FACTORIAL HepG2 Assay for human Forkhead box O (FoxO) (AID 2282943). The conditions noted are these: HepG2 Attagene cis-reporter, FoxO element, mRNA; actives raise or lower the signal. The method, boiled down:
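Read-out: fluorescence of 6-FAM-labelled reporter cDNA fragments resolved by capillary electrophoresis. Transiently transfected HepG2 cells were dosed for 24 h; activity fitted in both directions relative to DMSO controls.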

The nature of experiment [17]: ATG_GATA_CIS: Attagene CIS-FACTORIAL HepG2 Assay for human GATA Binding Protein (AID 2282944). The conditions noted are these: HepG2 GATA cis-element reporter, Attagene multiplex mRNA; actives raise or lower the signal. In short, it runs like this:
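Measures endogenous transcription factor-driven reporter mRNA in HepG2 cells transiently carrying cis-regulated constructs. 24 h dosing; RNA via oligo(dT) reverse transcription, PCR, HpaI digestion, capillary electrophoresis; fitted relative to DMSO.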

The nature of experiment [18]: ATG_GLI_CIS: Attagene CIS-FACTORIAL HepG2 Assay for human Zinc Finger Protein GLI1 (AID 2282945). The conditions noted are these: HepG2, Attagene cis-factorial reporter mRNA, GLI element; actives raise or lower the signal. The method, boiled down: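 Transiently transfected HepG2 cells report endogenous transcription factor activity via cis-element-driven reporter units. After 24 h compound exposure, reporter mRNA was measured by RT-PCR with capillary electrophoresis; bidirectional fitting against DMSO baseline.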

Experiment [19] concerns the target Bile acid receptor (Homo sapiens) (UniProt Q96RI1). As to the kind of experiment: ATG_IR1_CIS: Attagene CIS-FACTORIAL HepG2 Assay for human Nuclear Receptor Subfamily 1 Group H Member 4 (NR1H4), IR1 submotif (AID 2282946). The conditions noted are these: IR1 reporter transcription, actives raise or lower the signal. In short, it runs like this:
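HepG2 cells transiently transfected with multiple cis-promoter-driven reporter units to measure endogenous transcription factor activity; 24 h exposure. Reporter mRNA read by RT-PCR, FAM labelling, HpaI digestion and capillary electrophoresis. Bidirectional fit versus DMSO.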

In experiment [20] the target is Aryl hydrocarbon receptor (Homo sapiens) (UniProt P35869). Briefly: ATG_Ahr_CIS: Attagene CIS-FACTORIAL HepG2 Assay for human Aryl Hydrocarbon Receptor (Ahr) (AID 2282930). The conditions noted are these: HepG2 AhR cis-factorial reporter transcription; actives raise or lower the signal. In short, it runs like this: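 Read-out: reporter mRNA quantified by RT-PCR with fluorescent primer extension and capillary electrophoresis. Human HepG2 liver cells carried transfected cis-promoter reporter units and were exposed to chemical for 24 h; gain or loss fitted relative to DMSO.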

Each structure is given as a SMILES string. Active and inactive are the calls of the source. The calls were made as follows: active = hit-call score of the fitted dose curve at least 0.9, where 1 is the maximum; inactive = score below 0.9.

Hepatocyte nuclear factor 3-beta (Homo sapiens), sequence (Q9Y261 whole entry, looked up): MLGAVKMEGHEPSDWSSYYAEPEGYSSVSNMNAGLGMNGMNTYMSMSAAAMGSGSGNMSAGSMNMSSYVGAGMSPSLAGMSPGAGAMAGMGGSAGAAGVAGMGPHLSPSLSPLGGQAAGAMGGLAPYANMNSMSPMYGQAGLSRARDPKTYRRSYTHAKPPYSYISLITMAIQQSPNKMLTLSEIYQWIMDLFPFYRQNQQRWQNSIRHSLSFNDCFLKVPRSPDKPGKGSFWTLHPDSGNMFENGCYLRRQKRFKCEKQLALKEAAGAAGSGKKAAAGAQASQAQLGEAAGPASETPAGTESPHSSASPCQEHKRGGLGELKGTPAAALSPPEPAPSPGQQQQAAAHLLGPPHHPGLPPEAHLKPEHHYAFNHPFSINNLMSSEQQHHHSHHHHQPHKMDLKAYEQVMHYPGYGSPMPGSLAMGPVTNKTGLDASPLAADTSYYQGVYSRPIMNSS
CCAAT/enhancer-binding protein beta (Homo sapiens), sequence (P17676 whole entry, looked up): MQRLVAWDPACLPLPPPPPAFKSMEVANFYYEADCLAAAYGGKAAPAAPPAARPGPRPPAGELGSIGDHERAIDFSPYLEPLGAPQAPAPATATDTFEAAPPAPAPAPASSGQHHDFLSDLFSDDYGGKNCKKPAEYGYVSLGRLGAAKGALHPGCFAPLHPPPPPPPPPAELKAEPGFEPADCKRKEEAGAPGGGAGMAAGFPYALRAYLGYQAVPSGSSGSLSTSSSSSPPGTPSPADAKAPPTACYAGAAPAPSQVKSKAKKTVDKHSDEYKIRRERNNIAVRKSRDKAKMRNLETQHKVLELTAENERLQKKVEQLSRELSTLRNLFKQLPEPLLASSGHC
Bile acid receptor (Homo sapiens), sequence (Q96RI1 whole entry, looked up): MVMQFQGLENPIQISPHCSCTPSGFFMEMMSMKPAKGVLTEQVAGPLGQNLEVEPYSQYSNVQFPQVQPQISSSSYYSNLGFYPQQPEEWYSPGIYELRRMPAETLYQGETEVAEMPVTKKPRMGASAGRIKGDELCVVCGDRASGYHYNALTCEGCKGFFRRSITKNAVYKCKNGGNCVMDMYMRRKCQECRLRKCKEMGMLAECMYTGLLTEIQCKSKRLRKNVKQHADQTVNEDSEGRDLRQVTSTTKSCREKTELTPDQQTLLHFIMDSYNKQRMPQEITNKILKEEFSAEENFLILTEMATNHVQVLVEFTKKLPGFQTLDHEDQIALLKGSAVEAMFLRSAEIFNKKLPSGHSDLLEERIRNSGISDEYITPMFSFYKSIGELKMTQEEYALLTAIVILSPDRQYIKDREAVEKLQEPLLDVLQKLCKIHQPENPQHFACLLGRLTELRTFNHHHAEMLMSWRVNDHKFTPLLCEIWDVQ
Aryl hydrocarbon receptor (Homo sapiens), sequence (P35869 whole entry, looked up): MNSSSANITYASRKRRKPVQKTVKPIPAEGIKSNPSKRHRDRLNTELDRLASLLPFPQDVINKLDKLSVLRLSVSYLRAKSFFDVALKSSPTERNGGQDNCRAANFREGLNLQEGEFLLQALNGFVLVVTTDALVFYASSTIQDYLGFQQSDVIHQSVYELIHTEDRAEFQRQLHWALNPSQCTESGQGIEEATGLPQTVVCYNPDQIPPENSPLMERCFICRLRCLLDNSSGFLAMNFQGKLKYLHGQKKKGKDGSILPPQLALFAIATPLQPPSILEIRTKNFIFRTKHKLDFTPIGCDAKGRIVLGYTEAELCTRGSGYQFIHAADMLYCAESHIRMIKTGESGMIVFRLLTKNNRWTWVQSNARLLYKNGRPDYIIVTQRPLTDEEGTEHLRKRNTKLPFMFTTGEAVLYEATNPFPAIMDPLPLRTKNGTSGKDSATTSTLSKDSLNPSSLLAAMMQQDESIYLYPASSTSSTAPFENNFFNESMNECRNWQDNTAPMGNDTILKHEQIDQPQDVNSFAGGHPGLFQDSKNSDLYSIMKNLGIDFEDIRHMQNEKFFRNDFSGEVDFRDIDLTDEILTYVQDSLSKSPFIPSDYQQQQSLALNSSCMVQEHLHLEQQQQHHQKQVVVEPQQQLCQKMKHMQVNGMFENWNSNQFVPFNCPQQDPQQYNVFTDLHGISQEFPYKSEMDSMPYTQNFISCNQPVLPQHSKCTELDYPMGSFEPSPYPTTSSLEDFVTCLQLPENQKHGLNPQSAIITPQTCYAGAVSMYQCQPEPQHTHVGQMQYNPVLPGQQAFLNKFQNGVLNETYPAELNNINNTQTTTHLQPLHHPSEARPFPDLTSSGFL
Transcription factor E2F1 (Homo sapiens), sequence (Q01094 whole entry, looked up): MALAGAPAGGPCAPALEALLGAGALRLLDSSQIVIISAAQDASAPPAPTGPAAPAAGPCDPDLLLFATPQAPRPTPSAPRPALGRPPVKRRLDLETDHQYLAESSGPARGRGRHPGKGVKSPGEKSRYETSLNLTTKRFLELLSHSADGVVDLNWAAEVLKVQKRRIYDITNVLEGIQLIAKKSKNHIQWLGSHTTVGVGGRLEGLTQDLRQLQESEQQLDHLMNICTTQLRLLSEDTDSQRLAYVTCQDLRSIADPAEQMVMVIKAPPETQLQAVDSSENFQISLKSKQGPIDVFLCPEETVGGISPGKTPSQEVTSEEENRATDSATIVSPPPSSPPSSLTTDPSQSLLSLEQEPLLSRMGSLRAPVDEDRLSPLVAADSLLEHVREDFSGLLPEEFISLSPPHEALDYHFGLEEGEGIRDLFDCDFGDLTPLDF

In the case of `COC(=O)CCC(=O)OC`, the outcome in experiment [1], in experiment [2], in [3], in experiment [4], in experiment [5] and in [6] was inactive. In addition, the molecule was called inactive in experiment [7], in experiment [8], in experiment [9], in experiment [10], in [11] and in [12]. Also, the outcome in experiment [13], in experiment [14], in experiment [15], in experiment [16], in [17] and in experiment [18] was inactive. Also, the outcome in experiment [19] was inactive.
As to `CC(=O)S[C@H](C(=O)N[C@H]1Cc2ccccc2[C@H]2CCC[C@@H](C(=O)O)N2C1=O)C(C)C`, the call in experiment [1], in experiment [2], in [3], in [4], in [20] and in experiment [5] was inactive. Also, the call in experiment [6], in experiment [7], in experiment [8], in experiment [9], in experiment [10] and in experiment [11] was inactive. Besides, the molecule was called inactive in [12], in experiment [14], in [15], in experiment [16], in [17] and in experiment [18]. In addition, the call in [19] was inactive.
Consider `CC(=O)CC(c1ccccc1)c1c(O)c2ccccc2oc1=O` (stereo unspecified), for which the call in [1], in experiment [2], in experiment [3], in experiment [4], in [5] and in [6] was inactive. Further, the outcome in [7], in [8], in experiment [9], in [10], in experiment [11] and in experiment [12] was inactive. Besides, the outcome in experiment [14], in [15], in experiment [16], in [17] and in experiment [18] was inactive.
In the case of `O=C1OC(c2ccc(O)cc2)(c2ccc(O)cc2)c2ccccc21`, the AC50 is 27.2 µM (active) in experiment [1]; 184 µM (active) in experiment [2]; 177 µM (active) in [3]; 54.9 µM (active) in experiment [4]; 169 µM (active) in experiment [5]; 48.1 µM (active) in experiment [6]. The AC50 is 176 µM (active) in experiment [9], 20.8 µM (active) in experiment [11], 177 µM (active) in experiment [15] and 159 µM (active) in [18]. The outcome in [7], in experiment [8], in experiment [10], in [12], in [14] and in [16] was inactive. Besides, the molecule was classed as inactive in [17].
Consider `COC(=O)CCCC(=O)OC`, for which the outcome in experiment [1], in experiment [2], in [3], in experiment [4], in experiment [5] and in experiment [6] was inactive. Further, the call in experiment [7], in [8], in experiment [9], in experiment [10], in experiment [11] and in experiment [12] was inactive. The result in experiment [14], in experiment [15], in experiment [16], in [17], in experiment [18] and in [19] was inactive.
With `O=C(O)c1cccnc1`, the call in experiment [1], in [2], in [3], in experiment [20], in [5] and in [6] was inactive. Also, the molecule was classed as inactive in [7], in [8], in experiment [9], in [10], in [11] and in [12]. Further, the result in experiment [14], in experiment [16], in [17], in [18] and in experiment [19] was inactive.
For `O=C(O)CN(CC(=O)O)CC(=O)O`, the call in experiment [1], in [2], in experiment [3], in [4], in [5] and in experiment [6] was inactive. Also, the outcome in experiment [7], in experiment [8], in experiment [9], in experiment [10], in experiment [11] and in experiment [12] was inactive. Moreover, the outcome in experiment [13], in experiment [14], in experiment [15], in [16], in [17] and in experiment [18] was inactive. In experiment [19], the result was inactive.

By AC50 is commonly meant the concentration at which the activity in the assay is half-maximal.
